Data: PubChem BioAssay AID1159580 (chemical genetic matrix, 2015)
Screen size: about 5,500 compounds; about 2,000 (36%) were called active. Another 18% or so got no clear call; they are omitted. Rule as the data show it: active = normalized growth mostly below about 0.91 (no sharp cut-off); inconclusive = no clear call, values can overlap the other calls; inactive = mostly above about 0.92. Some of the results follow.

Assay: chemical genetic growth profiling, strain panel (AID 1159580);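 also: tested at 20 µM; growth read once vehicle control cultures reached saturation at 30 °C; 1 = growth at the plate median or of vehicle wells; lower values mean less growth of the strain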
Conditions: S. cerevisiae deletion strains, growth OD
[1] = locus YGR078C, strain PAC10, stronger effect = lower value
[2] = locus YJR075W, strain HOC1, stronger effect = lower value
[3] = locus YMR263W, strain SAP30, stronger effect = lower value
[4] = locus YNL128W, strain TEP1, stronger effect = lower value
[5] = locus YNL153C, strain GIM3, stronger effect = lower value
[6] = locus YNL322C, strain KRE1, stronger effect = lower value
[7] = locus YPL055C, strain LGE1, stronger effect = lower value
[8] = locus YPL241C, strain CIN2, stronger effect = lower value

Measured: normalized growth

Cn1cc(C(F)(F)F)nc1-c1ccc(OCC(O)CNCCOc2ccc(O)c(C(N)=O)c2)cc1 (configuration not stated)
inactive: locus YAL040C, strain CLN3, stronger effect = lower value 0.996 | locus YCL061C, strain MRC1 (second series), stronger effect = lower value 1 | locus YDR363W, strain ESC2, stronger effect = lower value 1.01 | locus YER002W, strain NOP16, stronger effect = lower value 1.04 | [1] 1.01 | [2] 1 | [3] 1.01 | [4] 1.02 | [5] 1.01 | locus YNL175C, strain NOP13, stronger effect = lower value 1.05 | locus YNL197C, strain WHI3, stronger effect = lower value 1.03 | locus YNL224C, strain SQS1, stronger effect = lower value 1.04 | [6] 1.03 | locus YOR083W, strain WHI5 (second series), stronger effect = lower value 0.987 | [7] 1.01 | [8] 1

CC(C)(C)c1ccc(CSc2nc(N)cc(=O)[nH]2)cc1
inactive: locus YAL013W, strain DEP1, stronger effect = lower value 0.993 | locus YBR229C, strain ROT2, stronger effect = lower value 1.02 | locus YCL061C, strain MRC1, stronger effect = lower value 0.998 | locus YDL101C, strain DUN1, stronger effect = lower value 0.981 | locus YDL134C, strain PPH21, stronger effect = lower value 1.01 | locus YDR150W, strain NUM1, stronger effect = lower value 0.949 | locus YEL061C, strain CIN8, stronger effect = lower value 0.995 | [1] 1 | locus YGR229C, strain SMI1, stronger effect = lower value 1.01 | locus YHR030C, strain SLT2, stronger effect = lower value 0.988 | locus YHR087W, strain rtc3, stronger effect = lower value 0.993 | locus YJL187C, strain SWE1, stronger effect = lower value 0.985 | locus YJR043C, strain POL32, stronger effect = lower value 1.01 | [2] 1.01 | locus YKL190W, strain CNB1, stronger effect = lower value 1.02 | locus YLR039C, strain RIC1, stronger effect = lower value 1.02 | locus YLR058C, strain SHM2 (second series), stronger effect = lower value 1.01 | locus YLR085C, strain ARP6, stronger effect = lower value 0.898 | locus YLR262C, strain YPT6, stronger effect = lower value 1.09 | locus YML094W, strain GIM5, stronger effect = lower value 0.975 | locus YMR219W, strain ESC1, stronger effect = lower value 1 | [3] 1.01 | locus YMR307W, strain GAS1, stronger effect = lower value 0.855 | [4] 1.01 | [5] 1.01 | locus YNL298W, strain CLA4 (second series), stronger effect = lower value 1.01 | [6] 1 | locus YNR030W, strain Alg12, stronger effect = lower value 1.01 | [7] 0.862 | [8] 0.972 | locus YPR135W, strain CTF4, stronger effect = lower value 0.949
